Hit rate of the full screen: of about 69,000 compounds, about 30 (0.04%) showed an effect of 50% or more. The entries come from a sample that favours strong results as a whole.
Each molecule was assayed against T1, Histidine--tRNA ligase (Trypanosoma cruzi (strain CL Brener)) (UniProt Q4DA54) (assay: Trypanosoma cruzi histidyl tRNA synthetase (Tc-HisRS)). Details: 30 µM.
T1 sequence (whole entry): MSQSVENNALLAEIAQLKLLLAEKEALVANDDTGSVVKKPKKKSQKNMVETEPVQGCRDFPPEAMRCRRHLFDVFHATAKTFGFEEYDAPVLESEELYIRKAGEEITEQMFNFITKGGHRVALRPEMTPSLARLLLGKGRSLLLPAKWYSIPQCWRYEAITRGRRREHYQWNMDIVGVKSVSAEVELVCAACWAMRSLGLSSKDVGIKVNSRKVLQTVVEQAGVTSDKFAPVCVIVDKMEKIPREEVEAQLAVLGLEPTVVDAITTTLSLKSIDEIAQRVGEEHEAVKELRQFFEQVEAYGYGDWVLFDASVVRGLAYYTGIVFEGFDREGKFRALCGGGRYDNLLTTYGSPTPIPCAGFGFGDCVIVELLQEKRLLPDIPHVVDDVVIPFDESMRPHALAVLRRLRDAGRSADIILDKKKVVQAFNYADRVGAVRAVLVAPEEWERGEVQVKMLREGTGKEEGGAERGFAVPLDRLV
Type: functional
Parameters: scale not given: direction of the effect not stated beside the values

Compound | Percent Effect [%]
O=C(c1ccco1)N1CCO[C@@H]2CN(Cc3nccs3)CC[C@@H]2C1 | 2.21
CC(C)N1CCN(c2ccc3ccc(C(=O)NC4CCCC4)cn23)CC1 | 60.2
CCC1=N[C@@]2(CC[C@@H]3CN(Cc4ccc(C)cc4)C[C@@H]32)C(=O)N1C | 7.41
O=C(Nc1cccnc1)[C@H]1CO[C@H]2CCN(c3ncc(F)cn3)C[C@H]2C1 | 8.11
CN1CCN2CCN(Cc3cnc(NCc4ccccc4)nc3)CC2C1 (stereo unspecified) | 9.88
Cc1ccc(CN2CCC[C@]3(C(=O)O)CN(CC4CC4)C[C@@H]3C2)s1 | -3.17
COc1ccc(C2CC(=O)Nc3nc(N4CCOCC4)sc32)cc1 (stereo unspecified) | -2.48
CN(CC1CC1)c1ccc2ccc(C(=O)NCCc3ccccc3)cn12 | 51.4
CCOc1cccc(C2CC(=O)NCc3nc(N4CCCC4)sc32)c1 (stereo unspecified) | 9.84
CCC1=N[C@@]2(CC[C@@H]3CN(C(=O)NCc4ccccc4)C[C@@H]32)C(=O)N1C | 3.83
Cc1ccc(N2CCC3(CC2)COCCN(c2nccs2)C3)nn1 | 62.3
Cn1nc(Cn2ccnc2)c2c1CN(c1ncccn1)C2 | 2.15
CCO[C@@H]1CC[C@H]2[C@H]1OCCN2CCOCc1ccccc1 | 4.12
COc1ccc(N2Cc3nc(N4CCCC4)ncc3C2=O)cc1Cl | -3.73
COc1cc(N2CC[C@H]3O[C@@H](C(=O)NC4CCCC4)CC[C@H]32)ncn1 | 0
CC(C)N1[C@H](Cn2cncn2)C[C@@H]2CN(Cc3ccsc3)CC[C@@H]21 | 0
O=C(C1CCC1)N1CC[C@@H]2CN(Cc3cccnc3)S(=O)(=O)[C@@H]2CC1 | 11.6
Cn1cc(CN2CC[C@H]3OCC[C@@H](C(=O)Nc4cnccn4)[C@@H]3C2)cn1 | -1.22
O=C1O[C@@H]2CN(Cc3ccccc3F)C[C@@H]2N1CCCN1CCOCC1 | 10.2
CSc1ncccc1C(=O)N1C[C@H]2CC[C@@H]1CN(c1ncccn1)C2 | 1.67
COc1ccc(OC)c(C2CC(=O)Nc3nc(N4CCOCC4)sc32)c1 (stereo unspecified) | 75.8
Cc1ccc(N2CC3(CCN(c4nccs4)C3)C2)nn1 | 4.96

Compound | Percent Effect [%]
CC(C)COC[C@@H]1CC[C@H]2[C@H](CCN2C(=O)c2ccncc2F)O1 | -2.8
CCN(CC)c1ccc2ccc(C(=O)NC3CC3)cn12 | 36.8
Cn1cc(NC(=O)NCc2ccsc2)ccc1=O | 72.7
O=C(N1CCCC1)N1CC[C@H]2[C@H]1CCN2c1ncccn1 | 6.8
O=C(O)c1cncc(Cc2cccc(F)c2)c1 | 5.64
CS(=O)(=O)N1C[C@H]2C[C@H](C(=O)N3CCOCC3)[C@@H](C1)O2 | 4.85
CCCn1cc(NC(=O)c2ccncc2)ccc1=O | 38.3
CN1CCC(NC(=O)[C@H]2CC[C@@H]3[C@@H](CCN3c3ncccn3)O2)CC1 | 5.75
CCCn1cc(NC(=O)c2ccc(S(=O)(=O)CC)cc2)ccc1=O | 35
CC(=O)N1CCN(c2ccc3ccc(C(=O)NC4CCCC4)cn23)CC1 | 59.4
CC(C)(O)CCc1cccc(C(=O)NCc2cnn3cccnc23)c1 | 1.82
O=C(NC1CC1)[C@@]12CCO[C@@H]1CCN(Cc1ccc3c(c1)OCO3)C2 | 1.11
CC(C)=CCN1CCN(Cc2nc3ccccc3[nH]2)[C@H]2CS(=O)(=O)C[C@H]21 | 4.35
O=C(c1ccsc1)N1C[C@H]2CN(Cc3cccc(F)c3)C(=O)[C@H]2C1 | 7.84
Cc1cnc(N2C[C@@H]3[C@@H](C2)OCC(=O)N3C)nc1 | 7.36
CCOC(=O)[C@]12CCCN(Cc3ccco3)C[C@H]1CN(S(C)(=O)=O)C2 | 1.68
c1ccc(CNc2ncc(CN3CCCN4CCC[C@H]4C3)cn2)cc1 | 48.1
CC(C)CS(=O)(=O)N1C[C@H]2C[C@H](C(=O)N3CCN(C)CC3)[C@@H](C1)O2 | 7.78
O=C(NCc1ccco1)[C@H]1CC[C@@H]2[C@@H](CCN2C2CCC2)O1 | 8.54
CCn1ncc(CN2C[C@@H]3CCCN3C[C@@H]2CCSC)c1C | 8.99
O=C(c1ccnnc1)N1CCN2C[C@H](Oc3cccc(F)c3)C[C@H]2C1 | 1.62
CNc1nc2c(s1)C(c1cccc(F)c1F)CC(=O)N2 (stereo unspecified) | 3.26

Compound | Percent Effect [%]
O=C(O)[C@]12CCCN(CC3CCOC3)C[C@H]1CN(c1ncccn1)C2 (stereo partly specified) | -2.21
CN(C)C(=O)[C@@H]1CCO[C@@H]2CCN(Cc3ccccc3)C[C@@H]21 | 5.88
CNc1cc(-c2ccccc2CN)c2cc[nH]c2n1 | 40.2
Cn1cc(N2C(=O)CC[C@@H]3[C@H]2CCN3C(=O)c2cscn2)cn1 | 8.16
CCOC(=O)[C@@H]1CN2CCNC[C@@H]2[C@H]1c1ccccc1 | 1.12
O=C(NCc1ccoc1)Nc1ccc(CN2CCOC2=O)cc1 | 3.25
O=C(c1ccc(F)cc1)N1C[C@@H]2COC[C@]2(COc2cccnc2)C1 | 8.47
CC1CCN(c2ccc(C(=O)N3CCCC3c3ccc[nH]3)cn2)CC1 (stereo unspecified) | 66.8
NCC1Cc2cc(-c3nccc(N4CCC(O)CC4)n3)cc(F)c2O1 (stereo unspecified) | 33.7
CNc1nc2c(s1)C(c1ccccc1F)CC(=O)N2 (stereo unspecified) | 14.9
O=C1[C@H]2CN(c3cnccn3)C[C@H]2CN1CC1CC1 | 7.22
Cc1cc(C)nc(N2C[C@H]3OC(=O)N(CCc4cccc(Cl)c4)[C@H]3C2)n1 | 7.82
Cn1cc(NC(=O)CCc2ccsc2)ccc1=O | 18.2
NCC1Cc2cc(-c3nccc(N4CCC(O)CC4)n3)cc(Cl)c2O1 (stereo unspecified) | 53.1
CC1CCN(c2ccc(C(=O)N3CCCC3c3nncn3C)cn2)CC1 (stereo unspecified) | 3.87
COc1ccc(CN2CCN(C(=O)N(C)C)[C@@H]3CS(=O)(=O)C[C@@H]32)cc1F | 3.06
COCCN1C[C@@H]2CN(C(=O)[C@H]3CCCO3)C[C@@H]2C1=O | 0
O=C(NCc1cnn2cccnc12)c1cccc(CC2CCNCC2)c1 | 85.5
Cc1cc(=O)n(C)cc1NC(=O)Cc1cc(F)ccc1F | 57.9
O=C1CC(c2ccccc2Br)c2sc(N3CCOCC3)nc2N1 (stereo unspecified) | 16.1
Cc1cc(C(=O)N2C[C@@H]3COC[C@]3(c3nnc(C)o3)C2)on1 | 0.99
Cc1occc1C(=O)N1C[C@@H]2OCCN(CCN3CCCC3)[C@@H]2C1 | 4.9

Compound | Percent Effect [%]
CN(C)C(=O)CN1C[C@H]2CCN(C(=O)c3ccccc3)CC[C@H]2S1(=O)=O | 4.3
CN(CC1CC1)c1ccc2ccc(C(=O)NC3CCCCC3)cn12 | 42.8
CN(Cc1cccnc1)C[C@H]1OC[C@@H]2CCN(c3ncccn3)C[C@@H]21 | -3.09
Nc1nc2c(s1)C(c1c(F)cccc1Cl)CC(=O)N2 (stereo unspecified) | -3.73
O=C1CC(c2ccccc2C(F)(F)F)c2sc(N3CCOCC3)nc2N1 (stereo unspecified) | 33.5
Cc1cccc(CN2CC[C@@H]3[C@@H](CO[C@H]3CNc3ncccn3)C2)n1 | 10.5
Cc1cnc(N2CC[C@@H]3OC(COCC(=O)N(C)C)CC[C@@H]32)nc1 (stereo partly specified) | -0.614
Cc1noc(C)c1CN1CCO[C@H]2CN(Cc3ccc(F)cc3)C[C@H]21 | 7.2
O=C(CSc1nc2nncc-2c(O)n1-c1ccccc1)N1CCOCC1 | 7.22
Cc1ccc(N2CC[C@H]3O[C@H](C(=O)N4CCCCO4)CC[C@H]32)nn1 | -1.11
CCN(CC)CCNC(=O)CCc1c(C)nn(-c2ccccc2Br)c1C | 61.4
Cc1ccc2nc(C(=O)N3CCCC[C@]4(C)NC(=O)CCC[C@H]34)cn2c1 | 2.24
CN(Cc1ccsc1)C(=O)Nc1ccc(=O)n(C)c1 | 13
CNc1nc2c(s1)C(c1c(F)cccc1Cl)CC(=O)N2 (stereo unspecified) | 52.2
O=C1[C@H]2CC[C@H](CN(Cc3nnc(C4CC4)o3)C2)N1Cc1cscn1 | 8
Cc1nc(CN2C(=O)CC[C@@H]3[C@H]2CCN3C(=O)c2ccno2)cs1 | 8.87
CC(C)Oc1ccccc1C1CC(=O)Nc2nc(N3CCOCC3)sc21 (stereo unspecified) | 1.24
COCCN(C)C(=O)Cn1cccc(OC)c1=O | 3.31
CO[C@H]1C[C@@H]2CN(C(=O)c3ccc(C)s3)C[C@@H]2C1 | 8.05
CC(C)C(=O)N1CC[C@@H]2CN(Cc3ccncc3)S(=O)(=O)[C@@H]2CC1 | 1.07
O=C(O)c1cncc(Cc2ccc(F)cc2)c1 | 62.8
CO[C@H]1[C@@H]2CC[C@H]1CN(c1nc(C)nc3ccsc13)C2 | -6.52

Compound | Percent Effect [%]
CNc1cc(-c2ccc(COCCN)cc2)c2cc[nH]c2n1 | 4.88
CC(C)CN1CCS(=O)(=O)[C@@H]2CCN(S(=O)(=O)C3CC3)CC[C@@H]21 | 1.07
O=C(C1CCCC1)N1C[C@@H](c2ccsc2)[C@@H]2CN(C3CCCC3)CC[C@@H]21 | 41.7
COc1cccc(C2CC(=O)Nc3nc(N4CCOCC4)sc32)c1OC (stereo unspecified) | 65.2
Cc1noc(C)c1CN1C(=O)[C@H]2CC[C@@H]1CN(Cc1ccc(Cl)cc1)C2 | 3.17
COc1cccc(C2CC(=O)Nc3nc(N)sc32)c1OC (stereo unspecified) | 70.7
CCc1cc(N[C@H]2CC[C@@H](N)CC2)n2nc(C)c(C)c2n1 | 1.34
Fc1ccc(F)c(CN2CCC(c3cc4ncccc4cn3)CC2)c1 | 29.2
CCc1nccn1CC(=O)N1C[C@H]2CC[C@@H]1CN(c1ncccn1)C2 | 5.46
NCC1Cc2cccc(-c3nccc(N4CCC(O)CC4)n3)c2O1 (stereo unspecified) | 20.4
O=C1CC[C@H]2[C@H](CCN2C(=O)C2CCCO2)N1Cc1ccncc1 (stereo partly specified) | -3.83
Cc1ccc(C(=O)N2C[C@H]3CCC[C@@]3(COCC3CCOCC3)C2)o1 | 14.3
O=C(CCc1ccccc1)N[C@H]1CC[C@@]2(CCC(=O)N2)CC1 | 9.71
CN(C)C(=O)COC[C@H]1CC[C@@H]2[C@@H](CCN2Cc2ccco2)O1 | 7.04
CCN(CC)CCNC(=O)CCc1c(C)nn(-c2ccc(Cl)cc2)c1C | 2.27
CCn1ncnc1C1CC(=O)NCc2nc(N3CCOCC3)sc21 (stereo unspecified) | 9.45
CN(C)C(=O)[C@H]1C[C@H]2OCC[C@H]2N(Cc2ccc3ccccc3n2)C1 | 12.8
CN(Cc1cccs1)C1CCC[C@@H]2CN(C(=O)c3cccn3C)C[C@H]12 (stereo partly specified) | 5.06

Source: ChEMBL document CHEMBL3988442, “University of Dundee, Small-Polar-MMV Screening Library” (2021)
